# Laboratory results from PubChem BioAssay (NCATS).
# Results filed as inconclusive are left out. A call without a number means that no potency is given here. Calls of active or inactive are those of the source. Unless noted, the call rests on the fitted dose curve.
# Legend:
# [1] = qHTS for Inhibitors of the Functional Ribonucleoprotein Complex (vRNP) of Lassa (LASV) Arenavirus: LASV Primary Screen - GLuc reporter signal (AID 1347082; calls by dose curve; tested in HEK293 reporter line; further: nearly all actives have a fitted effect of over 60% in size; further: potency means the concentration at half of the fitted maximal effect)
# [2] = qHTS for Inhibitors of the Functional Ribonucleoprotein Complex (vRNP) of Lassa (LASV) Arenavirus: Viability assay - alamar blue signal for LASV Primary Screen (AID 1347083; calls by dose curve; tested in HEK293 reporter line; further: nearly all actives have a fitted effect of over 80% in size; further: potency means the concentration at half of the fitted maximal effect)
# [3] = qHTS for Inhibitors of the Functional Ribonucleoprotein Complex (vRNP) of Lymphocytic Choriomeningitis Arenaviruses (LCMV): Viability assay - alamar blue signal for LCMV Primary Screen (AID 1347085; calls by dose curve; tested in HEK293 reporter line; further: nearly all actives have a fitted effect of over 80% in size; further: potency means the concentration at half of the fitted maximal effect)
# [4] = Cytotoxicity counterscreen for inhibitors of SARS-CoV-2 cell entry (AID 1645845); further: nearly all actives have a fitted effect of over 50% in size
# In short: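 ATP-content luminescence (ATPLite 1step, 15 min RT) read after 48 h compound exposure of Expi293F cells stably expressing human ACE2; normalized to cells-only wells and media-only wells.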
# [5] = Primary qHTS to identify inhibitors of SARS-CoV-2 cell entry (AID 1645846); conditions: activity change, negative = inhibition: at 57.1 µM (top of the series) unless noted; further: nearly all actives have a fitted effect of over 45% in size; further: potency means the concentration at half of the fitted maximal effect
# In short: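 Inhibition of spike-mediated entry was scored in human ACE2-transfected Expi293F cells. Particles were MLV-pseudotyped with Wuhan-Hu-1 S carrying a 19-aa C-terminal deletion; signal was luciferase after two days, scaled between spike PP and fusion-protein-free PP.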
# CRL-7250 = normal cell line; assay: qHTS assay to identify novel small-molecules to repurpose for Merkel cell carcinoma treatment (AID 1296009; active means well fitted inhibition curve with a large enough effect; further: nearly all actives have a fitted effect of over 60% in size); conditions: MCC and control cell lines, CellTiter-Glo viability, 72 h; series mostly up to 92 µM
# In short: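 Cell viability measured by CellTiter-Glo following 72 hr compound treatment at 37 degree celsius, with NPC and MIPE libraries tested in 8- and 11-point concentration series.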
# [6] = target: Nucleoprotein (Lymphocytic choriomeningitis virus (strain Armstrong)) (UniProt P09992); assay: qHTS for Inhibitors of the Functional Ribonucleoprotein Complex (vRNP) of Lymphocytic Choriomeningitis Arenaviruses (LCMV): LCMV Primary Screen - GLuc reporter signal (AID 1347086); further: nearly all actives have a fitted effect of over 70% in size
# [7] = Confirmatory qHTS for activators (rescue) of SARS-CoV-2 Cytopathic Effect (CPE) (AID 1508606); further: potency means the concentration at half of the fitted maximal effect; nearly all actives have a fitted effect of over 70% in size
# [8] = qHTS profiling of the MIPE4 collection as inhibitors of Plasmodium falciparum (3D7) proliferation (AID 743344; call rule not given here); conditions: P. falciparum 3D7 in erythrocytes, SYBR Green DNA fluorescence, 72 h; at 28.5 µM (top of the series) unless noted
# In short: (§1)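 Parasite DNA was quantified by SYBR Green I fluorescence (ex 485, em 535 nm) after overnight lysis in saponin/Triton buffer at room temperature. Cultures at 0.3% parasitemia and 2.5% hematocrit were first exposed to compound for 72 h at 37 C; signals were normalised to artemisinin (0.29 uM) and vehicle wells.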
# [9] = qHTS profiling of the MIPE4 collection as inhibitors of Plasmodium falciparum (DD2) proliferation (AID 743345; call rule not given here); conditions: P. falciparum Dd2 in erythrocytes, SYBR Green DNA, 72 h; at 28.5 µM (top of the series) unless noted
# In short: as §1
# [10] = qHTS profiling of the MIPE4 collection as inhibitors of Plasmodium falciparum (DD2) proliferation (Rep 2) (AID 743346; call rule not given here); conditions: P. falciparum Dd2 in erythrocytes, SYBR Green DNA, 72 h; at 28.5 µM (top of the series) unless noted
# In short: as §1
# [11] = qHTS profiling of the MIPE4 collection as inhibitors of Plasmodium falciparum (HB3) proliferation (AID 743347; call rule not given here); conditions: P. falciparum HB3 in erythrocytes, SYBR Green DNA, 72 h; at 28.5 µM (top of the series) unless noted
# In short: as §1
# [12] = VSVG counterscreen qHTS to identify inhibitors of SARS-CoV-2 cell entry (AID 1645847); further: potency means the concentration at half of the fitted maximal effect; nearly all actives have a fitted effect of over 65% in size
# In short: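 Luminescence from a luciferase reporter, normalised to bald particle and VSV-G pseudotyped particle wells, is the read-out. Cells are HEK293 expressing human ACE2, exposed to compound 1 h before a 48 h particle infection at 37 °C.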
# [13] = Primary qHTS for inhibitors of SARS-S pseudo-typed particle cell entry (AID 1479145); further: nearly all actives have a fitted effect of over 45% in size
# [14] = Primary qHTS for Huh7 cytotoxicity: counterscreen for inhibitors of MERS-S pseudotyped particle cell entry (AID 1479147); conditions: outcome: dose series up to 57.1 µM unless noted
# [15] = Primary qHTS for Vero E6 cytotoxicity: counterscreen for inhibitors of SARS-S pseudo-typed particle cell entry (AID 1479150); conditions: outcome: dose series up to 57.1 µM unless noted
# Nucleoprotein (Lymphocytic choriomeningitis virus (strain Armstrong)), sequence (P09992 whole entry, looked up): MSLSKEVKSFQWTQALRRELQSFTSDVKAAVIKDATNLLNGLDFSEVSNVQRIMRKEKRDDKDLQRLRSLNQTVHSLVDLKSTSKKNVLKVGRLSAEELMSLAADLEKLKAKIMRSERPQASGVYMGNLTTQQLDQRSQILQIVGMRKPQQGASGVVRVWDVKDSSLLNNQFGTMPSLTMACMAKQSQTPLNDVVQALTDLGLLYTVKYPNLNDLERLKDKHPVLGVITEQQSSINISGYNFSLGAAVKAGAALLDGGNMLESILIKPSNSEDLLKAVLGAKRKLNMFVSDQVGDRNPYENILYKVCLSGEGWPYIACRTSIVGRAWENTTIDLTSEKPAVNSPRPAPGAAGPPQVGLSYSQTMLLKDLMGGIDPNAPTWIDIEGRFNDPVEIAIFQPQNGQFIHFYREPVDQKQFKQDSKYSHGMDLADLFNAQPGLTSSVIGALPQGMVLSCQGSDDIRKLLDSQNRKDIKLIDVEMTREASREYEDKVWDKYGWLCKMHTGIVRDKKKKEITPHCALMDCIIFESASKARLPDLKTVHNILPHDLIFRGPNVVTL
smiles,measurement,setting,value
OC1CCC(Nc2ncc3nc(Nc4c(F)cc(F)cc4F)n([C@@H]4CCOC4)c3n2)CC1 (stereo partly specified),Potency,[1],inactive
same,Potency,[2],24.3 µM (active)
same,Potency,[3],21.7 µM (active)
same,Potency,[4],inactive
same,Potency,[5],inactive
same,Potency,CRL-7250,inactive
COc1cc(NC(=O)c2ccc(-c3ccc(Cl)cc3)o2)cc(OC)c1,Potency,[1],34.3 µM (active)
same,Potency,[2],15.3 µM (active)
same,Potency,[3],21.7 µM (active)
same,Potency,[4],inactive
same,"activity change, negative = inhibition",[5],-4.11%
same,Potency,CRL-7250,inactive
COC(=O)[C@H](CCCN=C(N)N)NS(=O)(=O)c1ccc(C)cc1,Potency,[1],inactive
same,Potency,[3],17.2 µM (active)
same,"activity change, negative = inhibition",[5],-0.183%
same,Potency,CRL-7250,inactive
CN(CC(=O)N(Cc1ccc(C2CCCCC2)cc1)c1ccc(C(=O)O)c(O)c1)S(=O)(=O)c1c(F)c(F)c(F)c(F)c1F,Potency,[1],inactive
same,Potency,[2],27.3 µM (active)
same,Potency,[6],inactive
same,Potency,[4],inactive
same,"activity change, negative = inhibition",[5],-15.1%
same,Potency,CRL-7250,inactive
O=c1cc(-c2cccc3c2Sc2ccccc2S3)oc(N2CCOCC2)c1,Potency,[1],inactive
same,Potency,[6],inactive
same,Potency,[7],3.55 µM (active)
same,Potency,CRL-7250,inactive
COc1ccc2c(c1)c(C1=C(c3c[nH]c4ccccc34)C(=O)NC1=O)cn2CCCN(C)C,Potency,[2],0.485 µM (active)
same,Potency,CRL-7250,inactive
CCN1C[C@H](C)n2c(c(O)c3c(=O)n(Cc4ccc(F)c(Cl)c4)nc(C(=O)NC)c32)C1=O,"parasite growth, % of DMSO control",[8],43.2%
same,"parasite growth remaining, % of DMSO control (lower = more inhibition)",[9],55.9%
same,"parasite growth, % of control (lower = inhibition)",[10],45.4%
same,"growth, % of control",[11],48.6%
same,Potency,[1],inactive
same,Potency,[2],inactive
same,Potency,[3],inactive
same,Potency,[6],inactive
same,Potency,CRL-7250,inactive
Nc1ccc(C(=O)Nc2cccc(-c3nc(N4CCOCC4)c4oc5ncccc5c4n3)c2)cn1,Potency,[1],inactive
same,Potency,[2],1.22 µM (active)
same,Potency,[3],0.968 µM (active)
same,Potency,[5],0.891 µM (active)
same,Potency,[12],0.0048 µM (active)
same,Potency,CRL-7250,inactive
Cc1ccc2c(c1)c1c(n2CCc2ccc(C)nc2)CCN(C)C1,Potency,[1],inactive
same,Potency,[6],inactive
same,Potency,CRL-7250,inactive
N#Cc1c(N(CC(=O)O)CC(=O)O)sc(C(=O)O)c1CC(=O)O,Potency,[1],inactive
same,Potency,[2],inactive
same,Potency,[6],inactive
same,"activity change, negative = inhibition",[13],-19.2% [at 0.573 µM] (inactive)
same,outcome,[14],inactive [at 0.573 µM]
same,outcome,[15],inactive [at 0.573 µM]
same,outcome,[4],inactive [at 0.702 µM]
same,Potency,CRL-7250,inactive
CCC(c1ccc(O)cc1)C(CC)c1ccc(O)cc1 (stereo unspecified),Potency,[1],inactive
same,Potency,[2],inactive
same,Potency,[3],inactive
same,Potency,[4],inactive
same,"activity change, negative = inhibition",[5],-63.9%
same,Potency,[12],30.4 µM (active)
same,Potency,CRL-7250,inactive
